# The panel holds about 79,000 compounds, 15% with a hit somewhere; the sample as a whole holds those more often. Values without a mark were called inactive. The source made the active and inactive calls. No stated cut-off is given here; in the data, active means growth inhibition above about 70%; inactive means the rest. *1 amine or outer side, *2 acyl side, *3 side chain or, on linkers, in order; H or OH if unused. Where a SMILES comes first, the peptide text is derived from it. Bridges are numbered along the chain shown (N, C = ends). Roman numbers before positions name the chains, in order. [ ]: non-standard residue; d: D form. Actinocin(1to9) = Cc1c2oc3c(C)ccc(C(=O)[*:2])c3nc-2c(C(=O)[*:1])c(N)c1=O; NMeY = CN[CH](Cc1ccc(O)cc1)C(=O)O; Sar = CNCC(=O)O
# Columns and labels:
# [1] = NCI Yeast Anticancer Drug Screen. Data for the rad50 strain (AID 155);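 further: 0% = growth of vehicle-only cultures of the same strain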; conditions: S. cerevisiae rad50 strain growth inhibition; at 50.0 µM; active compounds read high
# In short: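 Compounds were tested on a yeast strain with an engineered DNA damage repair alteration; the reported value is growth inhibition normalised to vehicle treatment.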
# [2] = NCI Yeast Anticancer Drug Screen. Data for the mec2-1 strain (AID 157); conditions: S. cerevisiae mec2-1 strain, at 50.0 µM, active compounds read high
# In short: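 Vehicle-treated cultures served as reference for growth inhibition of compound-exposed mec2-1 yeast.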
# [3] = NCI Yeast Anticancer Drug Screen. Data for the sgs1 mgt1 strain (AID 161);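 further: 0% = growth of cultures given vehicle only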; conditions: S. cerevisiae sgs1 mgt1 strain, at 50.0 µM, active compounds read high
# In short: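 Inhibition of yeast growth, normalised to vehicle-treated controls, is reported for a strain bearing genetic alterations in DNA damage repair.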
# [4] = NCI Yeast Anticancer Drug Screen. Data for the cln2 rad14 strain (AID 165);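 further: 0% = growth equal to vehicle treated cultures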; conditions: S. cerevisiae cln2 rad14 strain, at 50.0 µM, active compounds read high
# In short: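 Each compound was tested on cln2 rad14 yeast. Inhibition of growth was calculated against vehicle-exposed controls.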
# [5] = NCI Yeast Anticancer Drug Screen. Data for the bub3 strain (AID 167); conditions: S. cerevisiae bub3 mutant strain, at 50.0 µM, active compounds read high
# In short: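 Growth of a checkpoint-deficient yeast mutant is measured after compound exposure. Values represent inhibition relative to vehicle.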
# [6] = NCI Yeast Anticancer Drug Screen. Data for the mlh1 rad18 strain (AID 175); conditions: S. cerevisiae mlh1 rad18 strain growth inhibition; at 50.0 µM; active compounds read high
# In short: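 Vehicle-treated cultures served as the reference for growth inhibition in a yeast strain carrying DNA damage repair alterations exposed to each compound.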
Compound,growth inhibition [1],growth inhibition [2],growth inhibition [3],growth inhibition [4],growth inhibition [5],growth inhibition [6]
CSCCOC(=O)C1C2CCC(O2)C1C(=O)O (stereo unspecified),11.1%,10.6%,1.55%,9.25%,-0.6%,17.6%
CC(=O)Nc1cc(F)c2c(c1F)Cc1cc(F)ccc1-2,15.1%,21.9%,11.7%,-63.4%,5.15%,7.95%
CC1(C=O)C(=O)CCC2(C)C3CC(=O)OC3CCC12 (stereo unspecified),-35%,-10.1%,-10.8%,-20.3%,-17.7%,-27.1%
CC(O)c1cccc(C(C)(C)O)c1Sc1c(C(C)(C)O)cccc1C(C)(C)O (stereo unspecified),13%,7.8%,10.1%,-0.75%,6.25%,-14.6%
Cc1nc(N)nc(C)c1N=Nc1cc(Cl)cc(Cl)c1,-27.1%,4.15%,-2.2%,-32.9%,10.2%,-7.85%
Cc1nn(CCO)c2nc(N)nc(N)c12,2.05%,3.35%,-0.4%,-1.45%,-6.35%,-3.2%
CCN(CC)c1ncnc2c1nc(C)n2Nc1ccccc1,13.7%,-3.1%,1.3%,7.4%,0.5%,-10.7%
COc1ccc(/C=C/C(=O)c2sc(NC(=S)NC(=O)c3ccc(Cl)cc3)nc2C)cc1OC,16.2%,13.2%,28.6%,9.8%,-1.6%,7.2%
CCC(C)C(=O)OCC1(c2ccc(C)cc2OC(=O)C(C)C)CO1 (stereo unspecified),15.7%,-2.45%,19.2%,-1%,-6%,12.2%
OCCOc1c(Cl)c(C(Cl)(Cl)Cl)nc2ccccc12,84.2% (active),95.3% (active),91% (active),46%,94% (active),94.3% (active)
COc1cccc(/C=N/N(C)c2c([N+](=O)[O-])cc(C(F)(F)F)cc2[N+](=O)[O-])c1O,-1.3%,-17.3%,-16.6%,14.1%,3.7%,-5.8%
c1ccc2c(c1)ccc1ccc3ocnc3c12,6.45%,-0.95%,-3.15%,-6.6%,9.15%,10%
CCCCCSC,21%,-12.1%,11.2%,10.1%,7.9%,28.6%
CCOc1nc(-c2ccccc2)cc(-c2ccc(N3CCOCC3)cc2)c1C#N,19%,9.55%,-7.4%,-11.6%,-4.5%,27.5%
CCCCCCCCN(CCCCCCCC)CC(O)c1ccc2c(c1)Sc1ccccc1O2 (stereo unspecified),96.7% (active),98.2% (active),97.5% (active),97.1% (active),97.1% (active),98% (active)
O=C1CCC2(CC1)SCCCS2,-0.6%,-21.5%,-16.1%,20.9%,-7.3%,-17.1%
Nc1nnc2nc(C(C(=O)c3cccc(O)c3)c3nc4nnc(N)n4[nH]c3=O)c(=O)[nH]n12,8.65%,0%,-7.05%,4.7%,1.2%,1.05%
Nc1ccc(C(=O)O)cn1,-20.4%,-11.1%,29.6%,-34.5%,9.95%,-0.45%
CC/C(=C/CO)c1ccccc1,46.5%,5.65%,17.6%,6.05%,10.8%,36.4%
"COc1ccc(CC2C(=O)OC(C)C(NC(=O)c3c4nc5c(C(=O)NC6C(=O)NC(C(C)C)C(=O)N7CCCC7C(=O)N(C)CC(=O)N(C)C(Cc7ccc(OC)cc7)C(=O)OC6C)ccc(C)c5oc-4c(C)c(=O)c3N)C(=O)NC(C(C)C)C(=O)N3CCCC3C(=O)N(C)CC(=O)N2C)cc1 (stereo unspecified) (I: TVP[Sar][NMeY](Me) / II: TVP[Sar][NMeY](Me); ester I:1-I:C, II:1-II:C; linker I:N-II:N via Actinocin(1to9); configuration not given here)",-3%,-3.65%,-26.1%,8.5%,-25.8%,-24.7%
O=C(NCc1ccccn1)c1ccccc1,17.5%,15.8%,-4.45%,-18.9%,17.1%,6.8%

Compound,growth inhibition [1],growth inhibition [2],growth inhibition [3],growth inhibition [4],growth inhibition [5],growth inhibition [6]
CCOC(=O)Nc1n[nH]nc1Cl,-21.5%,-10.1%,25.1%,-20.9%,-20.1%,-12.7%
NC(=S)NCc1ccccc1C(O)c1ccccc1 (stereo unspecified),18.8%,13.8%,-0.75%,18.3%,18.5%,21.2%
Cc1c(C)c(C(=O)O)c(C)c(C)c1C(=O)O,25.9%,-8.1%,17.9%,9.1%,24.4%,0.05%
CC(C)CC/C(=N\NC(N)=O)C1CCOCC1,-3.1%,14.2%,9.25%,-7.2%,-0.05%,-3.85%
COn1nnc2ccccc21,-21%,-13.8%,-19.9%,5.15%,7.9%,-18.1%
Cc1ccc(S(=O)(=O)OCC2CC=CCC2COS(=O)(=O)c2ccc(C)cc2)cc1 (stereo unspecified),5.4%,-8.2%,-9.75%,-15.2%,6%,28.8%
O=C(COc1cc(Cl)c(Cl)cc1Cl)Nc1c(Cl)cc(Cl)cc1Cl,2.5%,5.8%,-2.75%,-18.6%,-2.15%,22.7%
COc1cc(C(C)O)c[n+](CCc2c[nH]c3ccccc23)c1 (stereo unspecified),-30%,-19.5%,-45.9%,-8.1%,-28%,-36.5%
CCOCCOCCOCc1nc(C#N)c(N)o1,-35.6%,-23.3%,-27.8%,-14.8%,-30.5%,-63.4%
CN1CCCCCCCC(=O)C(OC(=O)c2ccc([N+](=O)[O-])cc2)CCCCCCC1 (stereo unspecified),33.5%,4.25%,27%,9.85%,1.55%,14.1%
C#CCN(CCO)Cc1ccccc1,-3.4%,-18.6%,-3.75%,9.25%,-4%,2.7%
CCOC(=O)c1cnc2c(ccc3ncccc32)c1Cl,-13.9%,-7.45%,15.8%,25.2%,7%,27.1%
Cn1cc(-c2ccc3c4ccccc4n(C)c3c2)c2ccccc21,-17.9%,-4.3%,-7.5%,-2.8%,-10.2%,2.15%
C=CCc1cc(OC)ccc1O,22.3%,36.8%,30.8%,-3%,22.3%,19.6%
C=C[C@]1(O)CCC[C@]2(C)C(=O)CCC12C (stereo partly specified),-2.8%,-21.9%,-19.2%,10.8%,-22.2%,-31.9%
CC(C#N)NC(=O)NC(C)C(N)=O (stereo unspecified),3.85%,6.3%,-5%,-48.3%,8.2%,-27.7%
CC(=O)NC1CCCC(CC2CCCCC2)C1 (stereo unspecified),18.4%,0.45%,-7.8%,-56%,17.6%,-14.9%
COc1ccc(OC)c(C(=O)C=C(C(F)(F)F)C(F)(F)F)c1,-7.65%,-0.95%,-3.8%,-41.6%,-9.3%,58.9%
CC(=O)[C@H]1CC[C@H]2[C@@H]3CC=C4C=CCC[C@]4(C)[C@H]3CC[C@]12C,-6.3%,1%,-3.55%,-58.5%,8.4%,6.7%
O=C(O)CNCc1ccccc1,2.85%,22.5%,14.6%,-4.45%,16.4%,-15.3%

# Reference: PubChem BioAssay (NCI)
